Most compounds without a hit are left out; they make up all but 3.5% or so of the library.
TEAD-YAP inh: TEAD-YAP interaction inhibition; inhibition, % at 9.12 µM; 1.4% of 640,000 active; AID 1259422; HEK-TIYL cells, TEAD-Gal4/YAP UAS-luciferase luminescence; in the data active = inhibition above about 32%;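 also: 0% = median of test compound wells and 100% = reference inhibitor wells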
MITF primary: blocks human microphthalmia-associated transcription factor; AlphaScreen MITF homodimerization, bead proximity signal; 0.91% of 650,000 active; AID 1259374; inhibition, % at 2.6 µM; in the data active = inhibition above about 50%;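 also: 0% = vehicle wells with protein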
Target sequence (O75030 whole entry, looked up): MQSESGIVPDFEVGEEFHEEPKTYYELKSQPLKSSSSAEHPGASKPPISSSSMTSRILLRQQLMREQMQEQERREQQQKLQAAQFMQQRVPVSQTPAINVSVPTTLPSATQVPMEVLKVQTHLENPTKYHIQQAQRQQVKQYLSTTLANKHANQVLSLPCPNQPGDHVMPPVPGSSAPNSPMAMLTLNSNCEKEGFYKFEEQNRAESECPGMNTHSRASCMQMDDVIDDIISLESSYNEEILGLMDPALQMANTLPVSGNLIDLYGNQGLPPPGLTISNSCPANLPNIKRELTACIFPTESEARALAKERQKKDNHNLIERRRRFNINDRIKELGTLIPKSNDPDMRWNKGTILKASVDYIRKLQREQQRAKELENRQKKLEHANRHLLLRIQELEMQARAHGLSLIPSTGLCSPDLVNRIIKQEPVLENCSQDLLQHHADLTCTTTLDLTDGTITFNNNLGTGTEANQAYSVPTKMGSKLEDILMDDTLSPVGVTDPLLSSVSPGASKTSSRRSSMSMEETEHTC
FBW7 act: human FBW7 E3 ligase activation, primary screen | 0.13% of 650,000 active | Q969H0 | AlphaScreen FBW7–phospho-cyclin E peptide binding, activator screen | normalized activity (activation), % at 26.1 µM; in the data active = normalized activity above about 1.9%;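 also: purified mutant Fbw7 with reduced substrate affinity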
GPR151 ag: activators of human GPR151 | Q8TDV0 | activation, % at 11.2 µM | PathHunter beta-arrestin GPR151 cells, luminescence | 1% of 650,000 active; in the data active = activation above about 4.9%;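 also: 0% = median of compound wells and 100% = cells with positive control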
GPR151 confirm: human GPR151 activation, confirmation screen. 6,700 tested, under 10 active. shares compounds with GPR151 ag. GPR151 PathHunter beta-arrestin cells, luminescence, 90 min; % of EA-reagent control over plate median. activation, % at 11.2 µM;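 active = mean percent activation across replicates above the confirmation screen cutoff of 4.91%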
GPR119 ag: activates human GPR119 in a GPR151 counter-screen. shares compounds with GPR151 ag. GPR119 PathHunter beta-arrestin cells, luminescence, 90 min; 0 = compound-well median, 100 = enzyme-acceptor control. activation, % at 11.2 µM. 0.3% of 6,700 active;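 active = mean percent activation in the counterscreen above 29.09%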;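 also: counterscreen on off-target GPR119 to flag nonselective hits from the GPR151 activator screen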
Active calls of the source: *.

Screening Cc1cccn2c(CNC3CCCc4ccccc43)c(C(=O)N3CCOCC3)nc12 (stereo not given) returned TEAD-YAP inh -7, MITF primary -4, FBW7 act 0 and GPR151 ag -1.
CCc1nc(-n2nc(C)cc2N)c2c3c(sc2n1)CCC3 was read as TEAD-YAP inh -4, MITF primary -4, FBW7 act 0 and GPR151 ag -2.
Screening COCc1cc(C)nc(SCC(=O)O)c1C#N returned TEAD-YAP inh 6, MITF primary 1, FBW7 act 0, GPR151 ag 5.9*, GPR151 confirm 0 and GPR119 ag -10.
For Cc1ccc(/C=C2/SC(=S)N(Cc3cccnc3)C2=O)cc1 the results were TEAD-YAP inh 4, MITF primary 2, FBW7 act 0 and GPR151 ag 0.
CC(C)N(CCNc1nc(NCCCN2CCCC2=O)nc2c1ncn2-c1ccsc1)C(C)C was read as TEAD-YAP inh 7, MITF primary 5, FBW7 act 0 and GPR151 ag 1.
Screening COc1ccc(CSc2nnnn2C)cc1F returned TEAD-YAP inh -8, MITF primary 3, FBW7 act 0, GPR151 ag 5.5*, GPR151 confirm 0 and GPR119 ag -7.
Screening O=C(Cn1sc2ccccc2c1=O)NCc1ccccc1 returned TEAD-YAP inh 0, MITF primary 7, FBW7 act 0 and GPR151 ag 1.
`COc1cc(Nc2nc(Nc3ccc4c(c3)OCO4)c3ncn(Cc4ccc(C(F)(F)F)cc4)c3n2)cc(OC)c1OC` gave TEAD-YAP inh -5, MITF primary 0, FBW7 act 0, GPR151 ag 5.5*, GPR151 confirm 0 and GPR119 ag -1.
For COc1ccc(-c2nc(NCCc3ccc(O)cc3)nc(OC)n2)cn1 the results were TEAD-YAP inh -4, MITF primary 4, FBW7 act 0, GPR151 ag 5.9*, GPR151 confirm -1 and GPR119 ag -8.
For COc1ccc(-c2nc(NCCOc3ccccc3)c3ncn(Cc4ccc(C(F)(F)F)cc4)c3n2)cc1 the results were TEAD-YAP inh 8, MITF primary 12, FBW7 act 0, GPR151 ag 4.9*, GPR151 confirm -1 and GPR119 ag -7.
Screening O=S(=O)(c1ccc(-c2nc3ccccc3s2)cc1)N1CCCCC1 returned TEAD-YAP inh 0, MITF primary 10, FBW7 act 0 and GPR151 ag -1.
Screening COCCNC(=O)/C(C#N)=C/C1=C(N2CCOCC2)C(=C\c2ccccc2)/CC1 returned TEAD-YAP inh 9, MITF primary 9, FBW7 act -1 and GPR151 ag 2.
For Cc1ccccc1NC(=O)C(C)(C)N(Cc1ccco1)C(=O)C(C)Oc1cc(Cl)c(Cl)cc1Cl (stereo not given) the results were TEAD-YAP inh -8, MITF primary 12, FBW7 act 0, GPR151 ag 5.6*, GPR151 confirm 0 and GPR119 ag -8.
For CCCOc1ccc(C(=O)N/N=C/c2cccc3cccnc23)cc1 the results were TEAD-YAP inh 20, MITF primary 0, FBW7 act 0 and GPR151 ag -1.
For COc1ccc(CNC(=O)C(OC(C)=O)c2c(F)cccc2F)cc1 (stereo not given) the results were TEAD-YAP inh -7, MITF primary -1, FBW7 act 0 and GPR151 ag 3.
For CCN(CC)S(=O)(=O)c1cccc(C(=O)OCC(=O)c2[nH]c(C)c(C(C)=O)c2C)c1 the results were TEAD-YAP inh -2, MITF primary 7, FBW7 act 0 and GPR151 ag 0.
CCC(=O)Nc1sc2c(c1C(=O)Nc1ccc(OC)cc1)CCC(C(C)(C)C)C2 (stereo not given) was read as TEAD-YAP inh -1, MITF primary 1, FBW7 act 0, GPR151 ag 8.8*, GPR151 confirm -2 and GPR119 ag -11.
For CC1CCN(c2c(NCC3CCC(C(=O)N4CCCC4)CC3)c(=O)c2=O)CC1 (stereo not given) the results were TEAD-YAP inh 8, MITF primary 9, FBW7 act 0 and GPR151 ag -1.
Screening COc1cccc(N2C(=O)CC(NNC(=O)c3cncc(Br)c3)C2=O)c1 (stereo not given) returned TEAD-YAP inh 10, MITF primary 3, FBW7 act 0 and GPR151 ag -2.

Bioassay records: PubChem BioAssay, The Scripps Research Institute Molecular Screening Center
